Test results as given in PubChem BioAssay (NCATS).
Inconclusive results are not listed. Calls of active or inactive are those of the source. Calls follow the shape of the dose curve; as a rule, active = well fitted cell-killing curve with a large enough effect; inconclusive = small, poorly fitted or top-dose-only effect, or effect the other way; inactive = flat fitted curve, though single readings scatter.

Columns and labels:
Experiment in all cases: Primary qHTS to identify gynecologic anti-cancer compounds using libraries of approved drugs and bioactive compounds (AID 1345084); also: nearly all actives have a fitted effect of over 55% in size
Details in all cases: Gynecologic cancer cell panel viability, ATPlite luminescence, 48 h; series mostly up to 57.5 µM
[1] = test system: JEG-3
Summary of the method: (§1)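 Cells, 1,000 per well, were allowed to settle for 16 h at 37 C before compound addition. Five concentrations were tested for 48 h, and viability was read by ATPlite luminescence after 15 min at room temperature.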

[2] = test system: OV90
Summary of the method: as §1

[3] = test system: PA-1
Summary of the method: as §1

[4] = test system: SKOV3
Summary of the method: as §1

[5] = test system: Tov-21-G
Summary of the method: as §1

[6] = test system: Tov112D
Summary of the method: as §1
% is scaled to controls: 0 for no effect and ±100 for the full control effect; potency is read from the fitted curve at half-maximal effect.

CC(C)c1cccc2c(-c3ccccc3)cc(-c3ccc(-c4ccc(C(=O)O)cc4)[nH]3)nc12
inactive: Potency [1] | Potency [2] | Potency [3] | Potency [4]

C[C@@H]1O[C@@H](O[C@H]2[C@H](OC(=O)[C@]34CCC(C)(C)C[C@H]3C3=CCC5[C@@]6(C)CC[C@H](O[C@@H]7O[C@H](C(=O)O)[C@@H](O)[C@H](O)[C@H]7O[C@@H]7O[C@H](CO)[C@H](O)[C@H](O)[C@H]7O)[C@@](C)(C=O)C6CC[C@@]5(C)[C@]3(C)C[C@H]4O)O[C@H](C)[C@H](O[C@@H]3O[C@H](C)[C@H](O)[C@H](O)[C@H]3O)[C@@H]2O)[C@H](O)[C@H](O)[C@H]1O[C@@H]1OC[C@@H](O)[C@H](O[C@@H]2O[C@H](CO)[C@@H](O)[C@H](O)[C@H]2O)[C@H]1O (some centres undefined)
inactive: activity change, negative = cytotoxicity [1] -1.59% [at 6.55 µM] | activity change, negative = cytotoxicity [2] -26.3% [at 6.55 µM]

CC(=O)OC1CC2(C)C3=CCC4(C)C5C(O)C(O)C(C(C)C)C5(C)CCC4(C)C3CCC2C(C)(C)C1OC1OC(CO)C(O)C(O)C1O (centres undefined)
inactive: Potency [1] | Potency [2] | Potency [3] | Potency [4] | Potency [5] | Potency [6]

COc1ncc2cc(C(=O)Nc3cc(C(=O)NCc4cccc(Cl)c4)ccc3Cl)c(=O)[nH]c2n1
inactive: Potency [1] | Potency [2] | Potency [3] | Potency [4]

Cc1ccc(S(=O)(=O)Cc2nc(-c3ccc(C(=O)NCc4cccnc4)cc3)oc2C)cc1
inactive: Potency [1] | Potency [2]

CCNC(=O)Nc1ccc(-c2nc3c(c(N4CCOC[C@@H]4C)n2)CCN(c2ncccn2)C3)cc1
inactive: Potency [1]
active: Potency [2] 1260 nM | Potency [3] 1120 nM

CC(=O)OC/C=C(\C)C(CC1C(C)=C(OC(C)=O)C(=O)C2C(C)(C)C(O)CCC12C)OC(C)=O (centres undefined)
inactive: Potency [1] | Potency [2] | Potency [3] | Potency [4] | Potency [5] | Potency [6]

CC1(C)CC(NC(=O)C(=O)Nc2ccc(Br)cc2)CC(C)(C)N1
inactive: Potency [1] | Potency [2]

Nc1nc(Nc2ccc(S(N)(=O)=O)cc2)n(C(=S)Nc2c(F)cccc2F)n1
inactive: Potency [1] | Potency [2] | Potency [3] | Potency [4]

CCOc1cc(C)c(Cl)cc1S(=O)(=O)n1cnc2ccccc21
inactive: Potency [1] | Potency [2] | Potency [3] | Potency [4] | Potency [5] | Potency [6]

CCC1C(=O)OC23C=C[C@@H]4C(C(=O)O)=CO[C@H](O[C@@H]12)[C@@H]43 (some centres undefined)
inactive: Potency [1] | Potency [2] | Potency [3] | Potency [4]

N#Cc1cnc2cnc(NCc3cccnc3)cc2c1Nc1ccc(F)c(Cl)c1
inactive: Potency [1]

COC(=O)N1CCC(n2ncc3c(N4CCOCC4)nc(-c4ccc(NC(=O)Nc5ccc(CO)cc5)cc4)nc32)CC1
active: Potency [1] 15800 nM | Potency [2] 794 nM | Potency [3] 2510 nM | Potency [4] 282 nM

CC(=O)O[C@H]1CC(C)(C)CC2[C@@]13[C@H](O)C[C@]1(C)[C@@]2(CCC2[C@@]4(C)CC[C@H](O[C@@H]5OC[C@H](O[C@@H]6O[C@H](CO)[C@@H](O)[C@H](O)[C@H]6O[C@@H]6OC[C@@H](O)[C@H](O)[C@H]6O)[C@H](O)[C@H]5O[C@@H]5O[C@H](CO)[C@@H](O)[C@H](O)[C@H]5O)C(C)(C)C4CC[C@]21C)O[C@@H]3O (some centres undefined)
active: Potency [1] 2820 nM | Potency [2] 3160 nM

CC(Oc1cc(-n2cnc3ccc(CN4CCN(C)CC4)cc32)sc1C(N)=O)c1ccccc1C(F)(F)F (centres undefined)
active: Potency [1] 5620 nM | Potency [3] 11200 nM
inactive: Potency [2]

C=C(C(=O)OC)C1C(O)CC2(C)C(O)CCC(=O)C2C1O (centres undefined)
inactive: Potency [1] | Potency [2]

CNC(=O)c1cccc(-c2ccc3c(N4CCOC[C@@H]4C)nc(N4CCOC[C@@H]4C)nc3n2)c1
inactive: Potency [1]
active: Potency [2] 1260 nM | Potency [3] 1580 nM | Potency [4] 1580 nM | Potency [5] 1410 nM

CN1C2CCC1CC(OC(=O)[C@H](CO)c1ccccc1)C2 (some centres undefined)
inactive: Potency [1]

COc1ccc(-c2ccc3c(N4CCOCC4)nc(N4CC(C)OC(C)C4)nc3n2)cc1CO (centres undefined)
inactive: Potency [1]
active: Potency [2] 2820 nM | Potency [3] 2510 nM | Potency [4] 794 nM | Potency [5] 1260 nM

CC1(C)CC[C@]2(C(=O)O)[C@H](O)C[C@]3(C)C(=CCC4[C@@]5(C)CC[C@H](O[C@@H]6O[C@H](CO[C@@H]7OC[C@H](O)[C@H](O)[C@H]7O[C@@H]7OC[C@@H](O)[C@H](O)[C@H]7O)[C@@H](O)[C@H](O)[C@H]6O[C@@H]6O[C@H](CO)[C@@H](O)[C@H](O)[C@H]6O)C(C)(C)C5CC[C@]43C)[C@@H]2C1 (some centres undefined)
inactive: activity change, negative = cytotoxicity [1] 8.72% [at 11.6 µM] | activity change, negative = cytotoxicity [2] 15.1% [at 11.6 µM] | activity change, negative = cytotoxicity [3] -2.35% [at 11.6 µM] | activity change, negative = cytotoxicity [4] 21.8% [at 11.6 µM] | activity change, negative = cytotoxicity [5] -13.8% [at 11.6 µM] | activity change, negative = cytotoxicity [6] 1.64% [at 11.6 µM]

C=CC(=O)Nc1cccc(CN2C(=O)N(c3c(Cl)c(OC)cc(OC)c3Cl)Cc3cnc(NCCCCN(CC)CC)nc32)c1
inactive: Potency [1] | Potency [2]

CC12CCC(OC3OC(CO)C(O)C(OC4OC(CO)C(O)C(O)C4O)C3O)CC1=CCC1C2CCC2(C)/C(=C3/COC(=O)C3)CCC12O (centres undefined)
inactive: Potency [1] | Potency [2] | Potency [3] | Potency [4] | Potency [5]

NC(=O)c1cccc(-c2cc(OC(=O)NC3CCCCC3)ccc2O)c1
inactive: Potency [1] | Potency [2] | Potency [3] | Potency [4]

O=C(Nc1ccc(Cl)cc1F)c1ccccc1O
inactive: Potency [1]

C=C1C(OC2OCC(O)C(O)C2O)CC2C(C)(C)C(O)CCC2(C)C1CC/C(C)=C\CO (centres undefined)
inactive: Potency [1] | Potency [2] | Potency [3] | Potency [4] | Potency [5] | Potency [6]

Nc1ccc(/C=C/C(=O)NCc2cc3cc(-c4ccc(C(=O)N5CCC(F)(F)CC5)cc4)cc(-c4ccc(F)cc4)c3o2)cn1
active: Potency [1] 1580 nM | Potency [2] 3550 nM | Potency [3] 1410 nM | Potency [4] 1780 nM | Potency [5] 3160 nM

Cc1cc(C)c(Nc2ccnc(Nc3ccc(C#N)cc3)n2)c(C)c1
active: Potency [2] 10000 nM
inactive: Potency [1] | Potency [3]

CC(C)(O)C1CCC(C)(C2CCC3(C)C4CCC5C(C)(C(=O)OC6OC(CO)C(O)C(O)C6O)C(O)CC(O)C56CC46CCC23C)O1 (centres undefined)
inactive: Potency [1] | Potency [2] | Potency [3] | Potency [4] | Potency [5] | Potency [6]

CCOCc1cc(OC)c(-c2ccc(C[C@H](NC(=O)c3c(F)cccc3F)C(=O)O)cc2)c(OC)c1
inactive: Potency [1] | Potency [2] | Potency [3] | Potency [4] | Potency [5]
